Data reported in PubChem BioAssay AID1159580 (chemical genetic matrix, 2015).
Hit rate of the full screen: of about 5,500 compounds, about 2,000 (36%) were called active. Roughly 18% stayed inconclusive and do not appear here. No stated cut-off is given here; in the data, active means normalized growth mostly below about 0.91 (no sharp cut-off); inconclusive means no clear call, values can overlap the other calls; inactive means mostly above about 0.92. The list shows a part of the results.

Test: chemical genetic growth profiling, strain panel (AID 1159580);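 further: tested at 20 µM; growth read once vehicle control cultures reached saturation at 30 °C; 1 = growth at the plate median or of vehicle wells; lower values mean less growth of the strain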
Details: S. cerevisiae deletion strains, growth OD

Measured: normalized growth

N=c1ccn2c(n1)OC1C(O)C(CO)OC12 (stereo unspecified)
inactive: locus YAL021C, strain ccr4, active compounds read low 1.01 | locus YAL026C, strain drs2, active compounds read low 1.02 | locus YAL030W, strain snc1, active compounds read low 0.991 | locus YBL061C, strain skt5, active compounds read low 1.01 | locus YBR009C, strain hhf1, active compounds read low 1.01 | locus YBR023C, strain chs3, active compounds read low 0.995 | locus YBR171W, strain sec66, active compounds read low 1.01 | locus YBR231C, strain swc5, active compounds read low 1.01 | locus YBR279W, strain paf1, active compounds read low 1.01 | locus YCL011C, strain gbp2, active compounds read low 1.01 | locus YCL016C, strain dcc1, active compounds read low 1 | locus YCL061C, strain MRC1, active compounds read low 0.986 | locus YCL069W, strain vba3, active compounds read low 1.01 | locus YCR088W, strain abp1, active compounds read low 1.01 | locus YDL005C, strain med2, active compounds read low 0.986 | locus YDL040C, strain nat1, active compounds read low 0.986 | locus YDR001C, strain nth1, active compounds read low 1.01 | locus YDR069C, strain doa4, active compounds read low 1.01 | locus YDR137W, strain rgp1, active compounds read low 1.02 | locus YDR159W, strain sac3, active compounds read low 1 | locus YDR195W, strain ref2 0.976 | locus YDR297W, strain sur2, active compounds read low 0.986 | locus YDR334W, strain swr1, active compounds read low 1 | locus YDR335W, strain msn5, active compounds read low 1 | locus YDR392W, strain spt3, active compounds read low 1.01 | locus YEL003W, strain gim4, active compounds read low 1 | locus YEL037C, strain rad23, active compounds read low 0.995 | locus YEL061C, strain CIN8 (second series), active compounds read low 1.01 | locus YER015W, strain faa2, active compounds read low 1.01 | locus YER016W, strain bim1, active compounds read low 1 | locus YER111C, strain swi4, active compounds read low 0.981 | locus YER155C, strain BEM2 (second series), active compounds read low 1.01 | locus YFR010W, strain ubp6, active compounds read low 0.998 | locus YGL167C, strain pmr1, active compounds read low 1 | locus YGL173C, strain kem1, active compounds read low 0.996 | locus YGL227W, strain vid30, active compounds read low 1.02 | locus YGL240W, strain doc1, active compounds read low 0.978 | locus YGL253W, strain hxk2, active compounds read low 1 | locus YHR013C, strain ard1, active compounds read low 1.01 | locus YHR027C, strain rpn1, active compounds read low 1.01 | locus YHR142W, strain chs7, active compounds read low 1.01 | locus YJL092W, strain hpr5, active compounds read low 1.01 | locus YJL095W, strain BCK1 (second series), active compounds read low 1 | locus YJL115W, strain asf1, active compounds read low 1.01 | locus YJL129C, strain trk1, active compounds read low 1.02 | locus YJL154C, strain vps35, active compounds read low 1 | locus YJL164C, strain tpk1, active compounds read low 1 | locus YJL166W, strain qcr8, active compounds read low 0.982 | locus YKL160W, strain elf1, active compounds read low 1 | locus YKR026C, strain gcn3, active compounds read low 1.02 | locus YKR091W, strain srl3, active compounds read low 1 | locus YLL001W, strain dnm1, active compounds read low 0.998 | locus YLL026W, active compounds read low 1 | locus YLL041C, strain sdh2, active compounds read low 1 | locus YLR027C, strain aat2, active compounds read low 1.01 | locus YLR221C, strain rsa3, active compounds read low 0.993 | locus YLR258W, strain gsy2, active compounds read low 1.01 | locus YLR262C, strain YPT6 (second series), active compounds read low 1.02 | locus YLR320W, strain mms22, active compounds read low 1.01 | locus YLR342W, strain FKS1, active compounds read low 1.01 | locus YLR357W, strain rsc2, active compounds read low 0.946 | locus YLR370C, strain arc18, active compounds read low 1.01 | locus YLR384C, strain iki3, active compounds read low 1 | locus YML120C, strain ndi1, active compounds read low 0.993 | locus YMR058W, strain fet3, active compounds read low 0.998 | locus YMR125W, strain sto1, active compounds read low 0.995 | locus YMR129W, active compounds read low 0.987 | locus YMR205C, strain PFK2, active compounds read low 1.01 | locus YMR231W, strain pep5, active compounds read low 1.01 | locus YNL071W, strain lat1, active compounds read low 1.02 | locus YNL209W, strain ssb2, active compounds read low 1 | locus YNL248C, strain rpa49, active compounds read low 1.01 | locus YNL322C, strain KRE1 (second series), active compounds read low 1.01 | locus YNR049C, strain mso1, active compounds read low 1 | locus YOR001W, strain rrp6, active compounds read low 1.01 | locus YOR070C, strain gyp1, active compounds read low 1.01 | locus YOR080W, strain dia2, active compounds read low 0.996 | locus YOR083W, strain WHI5, active compounds read low 1.01 | locus YOR106W, strain vam3, active compounds read low 1.02 | locus YOR265W, strain rbl2, active compounds read low 0.993 | locus YOR270C, strain vph1, active compounds read low 1.04 | locus YOR290C, strain snf2, active compounds read low 1.01 | locus YPL051W, strain arl3, active compounds read low 1 | locus YPL078C, strain atp4, active compounds read low 0.996 | locus YPL106C, strain sse1, active compounds read low 0.981 | locus YPL240C, strain hsp82, active compounds read low 1.02
